TSG101-PTAP inh: blocks PTAP/TSG101 interaction to inhibit HIV-1 budding; 340,000 tested, under 10 active; Fluorescence polarization, FITC-PTAP peptide / Tsg101 binding; Potency, µM (highest dose often 115 µM), actives largely listed as inhibitors; Q99816; active = well fitted inhibition curve with a large enough effect in the main read-out, with a control signal flat, not every such curve was filed as active; inconclusive = small, poorly fitted or top-dose-only effect, or effect the other way, or a change in a side signal; inactive = no such curve, though single readings can be large or run the other way
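Fluorescence anisotropy tracks displacement of a FITC-tagged PTAP peptide (50 nM) from the Tsg101 binding domain (10 uM), following a 20 min room-temperature incubation at pH 7.5.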
S-ASM inh: inhibitors of human secretory acid sphingomyelinase. P17405. placental ASM, HMU-PC fluorogenic substrate, 60 min. Potency, µM (doses to about 57.5 µM), most hits filed as inhibitors. hit rate 0.006% among 340,000. AID 504937
Target sequence (P17405 47-631 limits assumed): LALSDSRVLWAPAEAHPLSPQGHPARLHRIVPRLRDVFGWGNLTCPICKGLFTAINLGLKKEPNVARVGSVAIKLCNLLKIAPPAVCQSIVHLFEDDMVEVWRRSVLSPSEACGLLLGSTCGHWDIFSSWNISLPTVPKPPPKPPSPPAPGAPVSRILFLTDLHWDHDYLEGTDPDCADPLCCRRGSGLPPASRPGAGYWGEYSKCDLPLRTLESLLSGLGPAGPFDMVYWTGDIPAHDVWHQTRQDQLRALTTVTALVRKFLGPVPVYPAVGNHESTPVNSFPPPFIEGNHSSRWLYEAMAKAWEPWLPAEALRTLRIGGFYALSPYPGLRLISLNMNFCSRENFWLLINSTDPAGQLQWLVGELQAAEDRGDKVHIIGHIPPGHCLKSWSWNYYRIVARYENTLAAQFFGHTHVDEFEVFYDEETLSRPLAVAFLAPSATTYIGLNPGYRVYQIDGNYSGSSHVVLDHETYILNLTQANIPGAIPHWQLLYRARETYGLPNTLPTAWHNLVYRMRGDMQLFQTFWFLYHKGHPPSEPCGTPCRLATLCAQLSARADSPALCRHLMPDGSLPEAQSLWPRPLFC
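Fluorescence read-out (Ex 386 nm, Em 447 nm) after stopping the reaction at pH 10. Enzyme: ASM from human placenta; substrate HMU-PC0, 9 uM final; 60 min, 37 °C. Compound preincubation 10 min, ambient temperature.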
Vif-A3F inh: inhibitors of Vif-A3F interaction. hit rate 0.2% among 390,000. Potency, µM (series often up to 46.1 µM). HeLa A3F-eYFP + Vif (tagged APOBEC3F with the HIV-1 protein that degrades it), YFP fluorescence increase; note: nearly all actives have a fitted effect of over 65% in size
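Fluorescence increase (Ex 488/Em 500-530) after overnight compound treatment at 37 deg C flags inhibition of Vif-driven A3F-eYFP loss in stable HeLa A3F-eYFP/Vif cells seeded overnight beforehand.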
Vif-A3G inh: Vif-A3G binding inhibition; Q9HC16; HeLa A3G-eYFP + Vif (tagged APOBEC3G with the HIV-1 protein that degrades it), YFP fluorescence, overnight; Potency, µM (highest dose often 46.1 µM), most hits filed as inhibitors; hit rate 0.076% among 410,000; AID 602310; note: nearly all actives have a fitted effect of over 60% in size
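Read-out is eYFP fluorescence (Ex 488/Em 500-530) from Vif-expressing HeLa A3G-eYFP cells; more signal means A3G escaped Vif-mediated degradation. Cells plated overnight, compound pinned in, incubated overnight at 37 deg C.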
pAkt inh: blocks phosphorylation of Akt | Neuro2A IGF-stimulated pAkt S473 HTRF, 20 min; active compounds read low | activity change, % for hits at 50 µM | hit rate 0.32% among 360,000; in the data active = activity change below about -80%; inconclusive = mostly about -51% to -80%
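Neuro2A cells in DMEM with 0.5% FBS, overnight at 37 deg C, given compound at single 50 µM final, then IGF (6 nM final) for 20 min at 37 deg C. Lysed; phospho-Akt Ser473 by HTRF after 24 h, 665/615 ratio.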
ALOX12 inh: blocks human arachidonate 12S-lipoxygenase. P18054. purified 12hLO, xylenol orange hydroperoxide absorbance. Potency, µM (titrated, usually from 108 µM), actives largely listed as inhibitors. hit rate 1.1% among 580,000. AID 1671190
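Purified human 12hLO (150 nM final) in 25 mM Hepes, 0.01% Triton X-100, pH 7.0 was preincubated 15 min at room temperature with compound. Then 40 uM arachidonic acid was added, 30 min. Hydroperoxide was read by Fe-XO absorbance ratio 573/405 nm.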
A number is an active result. An excerpt weighted towards active compounds, which were near 1.4% of everything screened. Unless noted, calls come from the whole dose curve; as a rule, active = well fitted curve in the direction sought with a large enough effect; inconclusive = small, poorly fitted or top-dose-only effect, or another doubt; inactive = no such curve, though single readings can be large; an effect the other way counts as inactive or inconclusive.

Results for Cc1ccc(N2C(=O)[C@@H]3[C@H](C2=O)C2c4ccccc4C=CN2[C@@H]3C(=O)c2ccco2)cc1 (stereo partly specified) ?
TSG101-PTAP inh: inactive; S-ASM inh: inactive; Vif-A3F inh: inactive; Vif-A3G inh: inactive; pAkt inh: inactive; ALOX12 inh: inconclusive

What do the screens show for `c1cncc(-c2nccc(NCc3cccs3)n2)c1`?
ALOX12 inh: 20µM

How did CCCn1nc(C(=O)OC(C)C(=O)NCc2ccco2)c2ccccc2c1=O (stereo unspecified) do in these assays?
ALOX12 inh: inactive

What do the screens show for `COc1ccc(-c2nc(CSc3nc4c(=O)[nH]cnc4n3C)c(C)o2)cc1OC`?
ALOX12 inh: inactive

What do the screens show for `O=[N+]([O-])c1ccccc1N/N=C\c1ccccc1Cl`?
TSG101-PTAP inh: inactive; S-ASM inh: inactive; Vif-A3F inh: inactive; Vif-A3G inh: inactive; pAkt inh: inactive; ALOX12 inh: inactive

Results for COc1cccc(-c2nc3ccccc3c(=O)o2)c1 ?
TSG101-PTAP inh: inactive; S-ASM inh: inactive; Vif-A3F inh: inactive; Vif-A3G inh: inactive; pAkt inh: inactive; ALOX12 inh: inactive

Results for O=C(CSc1nnnn1C1CC1)N1CCN(S(=O)(=O)c2cccc(C(F)(F)F)c2)CC1 ?
ALOX12 inh: inactive

How did CCOc1cccc(C(c2c[nH]c3ccccc23)c2c[nH]c3ccccc23)c1O do in these assays?
ALOX12 inh: 4µM

What do the screens show for `O=C(NN1C(=O)/C(=C/c2ccc(O)cc2)SC1=S)c1ccccc1O`?
TSG101-PTAP inh: inactive; S-ASM inh: inconclusive; Vif-A3F inh: inactive; Vif-A3G inh: inactive; pAkt inh: inactive; ALOX12 inh: inactive

How did Cc1cc(NC(=O)CSc2ccc3nnc(-c4cccc(F)c4)n3n2)no1 do in these assays?
TSG101-PTAP inh: inactive; S-ASM inh: inactive; Vif-A3F inh: inactive; Vif-A3G inh: inactive; pAkt inh: inactive; ALOX12 inh: 45µM

How did O=c1[nH]c2ccc(-c3csc(Nc4ccc(F)cc4)n3)cc2o1 do in these assays?
ALOX12 inh: 17.8µM

What do the screens show for `O=C(CCc1ncc(-c2ccccc2)o1)NCC(c1ccccc1)N1CCCC1` (stereo unspecified)?
ALOX12 inh: inactive

How did COCCCn1c(-c2ccccc2)nc2ccccc2c1=O do in these assays?
TSG101-PTAP inh: inactive; S-ASM inh: inactive; Vif-A3F inh: inactive; Vif-A3G inh: inactive; pAkt inh: -120.6%; ALOX12 inh: inactive

How did O=C(O)c1ccccc1-c1ccc(C=c2sc3nc4cc(Br)cnc4n3c2=O)o1 do in these assays?
Vif-A3G inh: inactive; pAkt inh: inactive; ALOX12 inh: 7.94µM

How did C#CCNC(=O)NC(CCC)c1ccccc1 (stereo unspecified) do in these assays?
ALOX12 inh: inactive

What do the screens show for `CSc1ccc(C(C)NC(=O)c2ccccc2C)cc1` (stereo unspecified)?
ALOX12 inh: inactive

Results for CS(=O)c1ccccc1O (stereo unspecified) ?
TSG101-PTAP inh: inactive; S-ASM inh: inactive; Vif-A3F inh: inactive; Vif-A3G inh: inactive; pAkt inh: inactive; ALOX12 inh: inactive

What do the screens show for `Cn1nnc(NC(=S)NC(=O)c2cccs2)n1`?
TSG101-PTAP inh: inactive; S-ASM inh: inactive; Vif-A3F inh: inactive; Vif-A3G inh: inactive; pAkt inh: inactive; ALOX12 inh: inconclusive

How did COc1ccccc1NC(=S)NC(=O)/C=C/c1cccs1 do in these assays?
TSG101-PTAP inh: inactive; S-ASM inh: inactive; Vif-A3F inh: inactive; Vif-A3G inh: inactive; pAkt inh: inactive; ALOX12 inh: 35µM

Results for COc1cc(C#N)ccc1OCc1cc(C)ccc1C ?
ALOX12 inh: inactive

How did O=[N+]([O-])c1ccccc1C=NNc1ccccc1 do in these assays?
TSG101-PTAP inh: inactive; S-ASM inh: inactive; Vif-A3F inh: inactive; Vif-A3G inh: inactive; pAkt inh: inactive; ALOX12 inh: 20µM

Results for O=C(O)CCSSCCC(=O)O ?
TSG101-PTAP inh: inactive; S-ASM inh: inactive; Vif-A3F inh: inactive; Vif-A3G inh: inactive; pAkt inh: inactive; ALOX12 inh: inactive

What do the screens show for `CC(Sc1ccc2nnc(-c3ccc(F)cc3)n2n1)C(=O)O` (stereo unspecified)?
TSG101-PTAP inh: inactive; S-ASM inh: inactive; Vif-A3F inh: inactive; Vif-A3G inh: inactive; pAkt inh: inactive; ALOX12 inh: inconclusive

What do the screens show for `COc1ccc(OC)c(C2CC(=O)N3CN(c4cccc(Cl)c4)CSC3=C2C#N)c1` (stereo unspecified)?
TSG101-PTAP inh: inactive; S-ASM inh: inactive; Vif-A3F inh: inactive; Vif-A3G inh: inactive; pAkt inh: inactive; ALOX12 inh: inconclusive

Results for Fc1ccc(-[n+]2nc(Nc3ccccc3)sc2-c2ccc(OCc3ccccc3)cc2)cc1 ?
S-ASM inh: inactive; Vif-A3F inh: inactive; Vif-A3G inh: inactive; pAkt inh: inactive; ALOX12 inh: 40µM

How did NC(=O)Cc1csc(NC(=O)CCc2ncc(-c3ccc(F)cc3F)o2)n1 do in these assays?
ALOX12 inh: inactive

How did COc1cc(OC)c(C2Nc3cccc4cccc(c34)N2)c(OC)c1 do in these assays?
TSG101-PTAP inh: inactive; S-ASM inh: inactive; Vif-A3F inh: 11µM; Vif-A3G inh: inactive; pAkt inh: inactive; ALOX12 inh: inconclusive

What do the screens show for `Cc1ccc(C(=O)NC(=S)Nc2ccc(Oc3ccc(Cl)cc3)cc2)cc1`?
TSG101-PTAP inh: inactive; S-ASM inh: inactive; Vif-A3F inh: inactive; Vif-A3G inh: inactive; pAkt inh: inactive; ALOX12 inh: 7.94µM

Results for COc1cccc(C2CC(=O)N3CN(c4cccc(Cl)c4C)CSC3=C2C#N)c1OC (stereo unspecified) ?
TSG101-PTAP inh: inactive; S-ASM inh: inactive; Vif-A3F inh: inactive; Vif-A3G inh: inactive; pAkt inh: inactive; ALOX12 inh: 7.94µM

What do the screens show for `CCC(CC)C(NC(=O)CCc1cccs1)c1ccccc1` (stereo unspecified)?
ALOX12 inh: inactive

What do the screens show for `COc1ccccc1C1/C(=C(/O)c2ccccc2)C(=O)C(=O)N1CCO` (stereo unspecified)?
TSG101-PTAP inh: inactive; S-ASM inh: inactive; Vif-A3F inh: inactive; Vif-A3G inh: inactive; pAkt inh: inactive; ALOX12 inh: inconclusive

What do the screens show for `O=c1cc(O)nc(-c2ccc(Cl)cc2)s1`?
TSG101-PTAP inh: inactive; S-ASM inh: inactive; Vif-A3F inh: inactive; Vif-A3G inh: inactive; pAkt inh: inactive; ALOX12 inh: 45µM

What do the screens show for `CCOc1ccc(/C=C2\SC(=S)N(C(C(=O)O)c3ccccc3)C2=O)cc1OC` (stereo unspecified)?
TSG101-PTAP inh: inactive; S-ASM inh: inactive; Vif-A3F inh: inactive; Vif-A3G inh: inactive; pAkt inh: inactive; ALOX12 inh: 16µM

What do the screens show for `Cc1cccc(C(=O)NC(=S)Nc2ccc(Cc3ccncc3)cc2)c1`?
TSG101-PTAP inh: inactive; S-ASM inh: inactive; Vif-A3F inh: inactive; Vif-A3G inh: inactive; pAkt inh: inactive; ALOX12 inh: 45µM

Results for O=C(O)c1cccc(Nc2nc3ccccc3nc2NS(=O)(=O)c2ccc(Br)cc2)c1 ?
ALOX12 inh: 13µM

What do the screens show for `O=S(=O)(c1ccc2nc(-c3ccco3)c(-c3ccco3)nc2c1)N1CCOCC1`?
TSG101-PTAP inh: inactive; S-ASM inh: inactive; Vif-A3F inh: inactive; Vif-A3G inh: inactive; pAkt inh: inactive; ALOX12 inh: 14.1µM

Bioassay records: PubChem, National Center for Advancing Translational Sciences (NCATS)
